Measurements as given in PubChem BioAssay.
The source made the active and inactive calls. Unless noted, no rule for the calls is given here.

Tests used:
[1] = system: Wnt5a (protein binding on small-molecule microarray); assay: small molecules binding Wnt5a protein – biophysical, small-molecule microarray, 635/667 nm fluorescence, primary screen (AID 1142); conditions: 635 nm fluorescence, higher = more signal;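 also: fluorescence read at 667 nm with signal to noise per printed feature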
[2] = ATP-based viability of Huh7 replicon cells – cell-based, CellTiter-Glo luminescence, basal, 48 h, cytotoxicity control for HCV replication inhibitor project, primary screen (AID 1143); conditions: higher = more signal, called active from +8 up or from −8 down;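 also: Huh7 hepatoma cells carrying a hepatitis C replication reporter with no stimulus; test concentration not given here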
[3] = Pseudomonas biofilm growth suppression – PAO1 strain, BacTiter-Glo luminescence, LB-PBS, primary screen (AID 1144); conditions: P. aeruginosa PAO1 biofilm, 12 h, higher = more signal
[4] = basal CRE-LacZ reporter activity in PC12 – cell-based, unstimulated, primary screen (AID 1145); conditions: no forskolin, luminescence, 4.5 h, higher = more signal, called active from +8 up or from −8 down
[5] = forskolin-driven CRE-LacZ activity in PC12 – cell-based, CRE-LacZ reporter, forskolin-stimulated, primary screen (AID 1146); conditions: luminescence, 4.5 h, higher = more signal, called active from +8 up or from −8 down;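 also: PC12 cells with 6xCRE LacZ reporter stimulated by forskolin 10 µM; beta-galactosidase reporter signal reflecting CREB driven transcription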
[6] = molecular target: Streptavidin (Streptomyces avidinii) (UniProt P22629); assay: compounds binding control protein streptavidin – biophysical, small-molecule microarray, 635/667 nm fluorescence, artefact control for SMM compound annotation, primary screen (AID 1147); conditions: higher = more signal;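 also: signal reflects streptavidin binding to arrayed compounds as a control protein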
Streptavidin (Streptomyces avidinii), sequence (P22629 whole entry, looked up): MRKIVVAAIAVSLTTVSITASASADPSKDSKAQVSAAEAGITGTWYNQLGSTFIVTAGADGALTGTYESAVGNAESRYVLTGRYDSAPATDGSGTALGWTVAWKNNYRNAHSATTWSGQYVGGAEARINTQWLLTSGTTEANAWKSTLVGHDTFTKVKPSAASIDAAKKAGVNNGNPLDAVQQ

[7] = probe aInhba binding on compound microarray – biochemical, small-molecule microarray, 635/667 nm fluorescence, primary screen (AID 1148); conditions: higher = more signal;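 also: score merges 667nm spot fluorescence with signal-to-noise for antibody binding to printed compounds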
Torsin-1A (Homo sapiens) [8] = molecular target: Torsin-1A (Homo sapiens) (UniProt O14656); assay: TOR1A wild-type binding on microarray – cell lysate, small-molecule microarray, lysate, 635/667 nm, primary screen (AID 1149); conditions: COS7 hTOR1A-WT lysate, 635 nm fluorescence, higher = more signal
Torsin-1A (Homo sapiens), sequence (O14656 whole entry, looked up): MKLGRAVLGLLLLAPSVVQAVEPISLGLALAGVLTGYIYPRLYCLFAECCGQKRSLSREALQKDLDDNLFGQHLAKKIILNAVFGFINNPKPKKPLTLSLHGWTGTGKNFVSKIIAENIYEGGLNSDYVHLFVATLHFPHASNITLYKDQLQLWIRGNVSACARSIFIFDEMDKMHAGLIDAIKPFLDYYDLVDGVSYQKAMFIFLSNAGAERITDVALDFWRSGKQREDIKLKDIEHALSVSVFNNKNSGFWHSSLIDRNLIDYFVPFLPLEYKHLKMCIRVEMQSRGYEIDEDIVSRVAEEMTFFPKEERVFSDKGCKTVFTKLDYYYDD

Torsin-1A (Homo sapiens) [9] = molecular target: Torsin-1A (Homo sapiens) (UniProt O14656); assay: torsin A mutant lysate binding on microarrays – cell lysate, small-molecule microarray, COS7 lysate, 635/667 nm fluorescence, primary screen (AID 1150); conditions: COS7 hTOR1A mutant lysate, 635 nm fluorescence, higher = more signal;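 also: score pools 667 nm emission and signal to noise measuring lysate protein binding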
[10] = system: Sonic hedgehog protein (Shh); assay: Sonic hedgehog microarray binding compounds – biochemical, small-molecule microarray, 635/667 nm fluorescence, primary screen (AID 1151); conditions: 635 nm fluorescence, higher = more signal;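 also: Shh protein binding to compounds spotted on small-molecule microarray slides; score combines spot fluorescence intensity with signal-to-noise across triplicate slides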

## CN(C)C(=O)[C@]1(Cc2ccccc2N=[N+]=[N-])N=C(c2ccc(OCCCO)cc2)O[C@@H]1c1ccccc1N=[N+]=[N-]
[1]
  composite z-score: 0.46
[2]
  z-score: -4.48 (inactive)
[3]
  z-score: -0.938 (inactive)
[4]
  z-score: 0.0686 (inactive)
[5]
  z-score: -1 (inactive)
[6]
  composite z-score: 1.41
[7]
  composite z-score: -0.0162
Torsin-1A (Homo sapiens) [8]
  composite z-score: 1.49
Torsin-1A (Homo sapiens) [9]
  composite z-score: 0.799
[10]
  composite z-score: 0.428

## C=CCNC(=O)[C@@H]1[C@H]2C(=O)O[C@H](c3ccccc3)[C@H](c3ccccc3)N2[C@H](c2ccccc2OCCO)[C@@]12C(=O)N(C(=O)OCCOC)c1ccccc12
[1]
  composite z-score: 0.562
[2]
  z-score: -4.46 (inactive)
[3]
  z-score: 1.23 (inactive)
[4]
  z-score: 0.204 (inactive)
[5]
  z-score: -0.768 (inactive)
[6]
  composite z-score: 0.209
[7]
  composite z-score: -0.0259
Torsin-1A (Homo sapiens) [8]
  composite z-score: 0.226
Torsin-1A (Homo sapiens) [9]
  composite z-score: 0.603
[10]
  composite z-score: 2.17

## CCOC(=O)C1=C[C@@H](C(C)(C)C)N(S(=O)(=O)c2ccc(C)cc2)[C@H]1c1ccc(F)cc1
[1]
  composite z-score: 0.219
[2]
  z-score: -3.79 (inactive)
[3]
  z-score: 0.673 (inactive)
[4]
  z-score: 0.0423 (inactive)
[5]
  z-score: 0.81 (inactive)
[6]
  composite z-score: 1.1
[7]
  composite z-score: 0.255
Torsin-1A (Homo sapiens) [8]
  composite z-score: 0.159
Torsin-1A (Homo sapiens) [9]
  composite z-score: 0.575
[10]
  composite z-score: 0.584

## NC(=O)NCC#Cc1ccc2c(c1)[C@]1(C(=O)N2)[C@H](c2ccccc2OCCO)N2[C@H](c3ccccc3)[C@H](c3ccccc3)OC(=O)[C@H]2[C@@H]1C(=O)Nc1nc2ccccc2s1
[1]
  composite z-score: -0.0307
[2]
  z-score: 0.0402 (inactive)
[3]
  z-score: -1.39 (inactive)
[4]
  z-score: -0.0784 (inactive)
[5]
  z-score: 0.335 (inactive)
[6]
  composite z-score: 0.441
[7]
  composite z-score: 0.0314
Torsin-1A (Homo sapiens) [8]
  composite z-score: -0.671
Torsin-1A (Homo sapiens) [9]
  composite z-score: 0.0313
[10]
  composite z-score: 0.812

## C=CC[C@@]1(C(=O)NCCN2CCOCC2)N=C(c2ccc(OCCCO)cc2)O[C@@H]1c1ccccc1N=[N+]=[N-]
[1]
  composite z-score: 0.298
[2]
  z-score: -1.56 (inactive)
[3]
  z-score: 0.45 (inactive)
[4]
  z-score: 0.185 (inactive)
[5]
  z-score: -0.461 (inactive)
[6]
  composite z-score: 0.236
[7]
  composite z-score: -0.0093
Torsin-1A (Homo sapiens) [8]
  composite z-score: -0.0075
Torsin-1A (Homo sapiens) [9]
  composite z-score: 0.416
[10]
  composite z-score: -0.203

## O=C1C2C=CC(C(O)c3cc(C(F)(F)F)cc(C(F)(F)F)c3)N(n3cnnc3)C2C(=O)N1Cc1ccccc1 (stereo not given)
[1]
  composite z-score: -0.484
[2]
  z-score: -1.34 (inactive)
[3]
  z-score: -1.12 (inactive)
[4]
  z-score: 0.089 (inactive)
[5]
  z-score: 0.753 (inactive)
[6]
  composite z-score: 0.0422
[7]
  composite z-score: -0.0719
Torsin-1A (Homo sapiens) [8]
  composite z-score: -0.808
Torsin-1A (Homo sapiens) [9]
  composite z-score: -0.0144
[10]
  composite z-score: -0.755

## O=C(CS)NCCCCCCNC(=O)[C@@H]1C[C@@H]2C(=O)N[C@@H](Cc3ccccc3)C(=O)N2[C@@H]1c1cccc(OCCO)c1
[1]
  composite z-score: 0.879
[2]
  z-score: 0.0037 (inactive)
[3]
  z-score: -0.614 (inactive)
[4]
  z-score: -0.134 (inactive)
[5]
  z-score: -0.112 (inactive)
[6]
  composite z-score: 0.253
[7]
  composite z-score: -0.163
Torsin-1A (Homo sapiens) [8]
  composite z-score: 1.1
Torsin-1A (Homo sapiens) [9]
  composite z-score: 1.48
[10]
  composite z-score: 1.49

## CC(C)C[C@@H]1NC(=O)[C@@H]2C[C@H](C(=O)NCc3ccc(F)cc3)[C@H](c3cccc(OCCO)c3)N2C1=O
[1]
  composite z-score: 1.9
[2]
  z-score: -0.119 (inactive)
[3]
  z-score: -1.53 (inactive)
[4]
  z-score: 0.826 (inactive)
[5]
  z-score: -0.798 (inactive)
[6]
  composite z-score: -0.443
[7]
  composite z-score: 0.286
Torsin-1A (Homo sapiens) [8]
  composite z-score: 0.265
Torsin-1A (Homo sapiens) [9]
  composite z-score: 1.3
[10]
  composite z-score: 1.75

## O=C(OCc1ccccc1)C1=CCC2c3[nH]c4ccccc4c3C(=O)C1N2S(=O)(=O)c1ccccc1[N+](=O)[O-] (stereo not given)
[1]
  composite z-score: 0.794
[2]
  z-score: -1.26 (inactive)
[3]
  z-score: -0.00859 (inactive)
[4]
  z-score: -0.0137 (inactive)
[5]
  z-score: -0.451 (inactive)
[6]
  composite z-score: 0.745
[7]
  composite z-score: 0.11
Torsin-1A (Homo sapiens) [8]
  composite z-score: 0.498
Torsin-1A (Homo sapiens) [9]
  composite z-score: 0.497
[10]
  composite z-score: 0.488

## CCCC[C@H]1OB(O)C[C@H]2C1=C(COC)C[C@H]1C(=O)N(C)C(=O)[C@H]12
[1]
  composite z-score: 0.277
[2]
  z-score: 0.203 (inactive)
[3]
  z-score: 0.573 (inactive)
[4]
  z-score: 0.76 (inactive)
[5]
  z-score: 0.505 (inactive)
[6]
  composite z-score: 0.727
[7]
  composite z-score: -0.0093
Torsin-1A (Homo sapiens) [8]
  composite z-score: 0.408
Torsin-1A (Homo sapiens) [9]
  composite z-score: 0.301
[10]
  composite z-score: 1.32

## Cc1ccc(S[C@]2(C(=O)NCCCN(C)C)CC(=O)N(Cc3ccccc3C(F)(F)F)[C@@H]2c2ccc(CO)cc2)cc1
[1]
  composite z-score: -0.197
[2]
  z-score: 0.312 (inactive)
[3]
  z-score: 1.08 (inactive)
[4]
  z-score: -0.295 (inactive)
[5]
  z-score: 0.358 (inactive)
[6]
  composite z-score: -0.0283
[7]
  composite z-score: -0.0791
Torsin-1A (Homo sapiens) [8]
  composite z-score: -0.544
Torsin-1A (Homo sapiens) [9]
  composite z-score: 0.801
[10]
  composite z-score: -0.548

## O=C1NC(=O)C2C1C=CC(C(O)c1cc(C(F)(F)F)cc(C(F)(F)F)c1)N2Nc1ccccn1 (stereo not given)
[1]
  composite z-score: -0.102
[2]
  z-score: 0.804 (inactive)
[3]
  z-score: -0.162 (inactive)
[4]
  z-score: 0.0501 (inactive)
[5]
  z-score: 0.403 (inactive)
[6]
  composite z-score: 0.0086
[7]
  composite z-score: -0.0059
Torsin-1A (Homo sapiens) [8]
  composite z-score: -0.138
Torsin-1A (Homo sapiens) [9]
  composite z-score: 0.237
[10]
  composite z-score: 0.87

## CO[C@H]1O[C@H](CO)[C@@H](OC(=O)Nc2ccccc2)[C@H](OC(=O)Nc2ccccc2)[C@@H]1OC(=O)Nc1ccccc1
[1]
  composite z-score: 1.13
[2]
  z-score: -4.73 (inactive)
[3]
  z-score: -0.309 (inactive)
[4]
  z-score: 0.101 (inactive)
[5]
  z-score: -0.825 (inactive)
[6]
  composite z-score: 0.467
[7]
  composite z-score: 0.347
Torsin-1A (Homo sapiens) [8]
  composite z-score: 0.451
Torsin-1A (Homo sapiens) [9]
  composite z-score: 0.872
[10]
  composite z-score: 1.48

## O=C1C[C@@](C(=O)NCCN2CCOCC2)(c2ccc([N+](=O)[O-])cc2)[C@@H](c2ccc(CO)cc2I)N1CC12CC3CC(CC(C3)C1)C2
[1]
  composite z-score: 0.92
[2]
  z-score: -5.9 (inactive)
[3]
  z-score: 1.22 (inactive)
[4]
  z-score: -0.269 (inactive)
[5]
  z-score: -0.435 (inactive)
[6]
  composite z-score: 0.489
[7]
  composite z-score: 0.134
Torsin-1A (Homo sapiens) [8]
  composite z-score: 0.97
Torsin-1A (Homo sapiens) [9]
  composite z-score: 0.578
[10]
  composite z-score: 2.14

## C=CCN1C(=O)[C@@]2(Cc3ccccc31)N=C(c1ccc(OCCCO)cc1)O[C@H]2c1ccccc1
[1]
  composite z-score: 0.344
[2]
  z-score: -3.53 (inactive)
[3]
  z-score: -0.144 (inactive)
[4]
  z-score: 0.47 (inactive)
[5]
  z-score: -1.81 (inactive)
[6]
  composite z-score: 0.0866
[7]
  composite z-score: 0.195
Torsin-1A (Homo sapiens) [8]
  composite z-score: 0.698
Torsin-1A (Homo sapiens) [9]
  composite z-score: 0.855
[10]
  composite z-score: 1.14

## C=C(COC)/C(=C/C[C@H](OC(C)=O)c1ccc(CO)o1)c1cc(C(=O)OC)ccc1OC
[1]
  composite z-score: 0.122
[2]
  z-score: -3.08 (inactive)
[3]
  z-score: -0.261 (inactive)
[4]
  z-score: 1.78 (inactive)
[5]
  z-score: 1.71 (inactive)
[6]
  composite z-score: -0.427
[7]
  composite z-score: -0.154
Torsin-1A (Homo sapiens) [8]
  composite z-score: -0.156
Torsin-1A (Homo sapiens) [9]
  composite z-score: 0.647
[10]
  composite z-score: 0.756
